PubChem BioAssay AID2125 (NMMLSC, 2009)
A number with no mark means an inactive call.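 How the source made its calls: active means combined score above 50, rising as EC50 falls below 10 µM and growth at top dose drops; inactive means the rest.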 Peptide text beside a SMILES is read from it. * marks the point of attachment. Cbz = O=C(OCc1ccccc1)*

Tested on: YE3959
Assay: yeast strain panel proliferation effects – secondary panel, OD600, 26S proteasome disassembly project, profiling panel (AID 2125)
Details: S. cerevisiae strain panel, growth OD600, 6-8 h, at 100 µM, hits give low values

Row | SMILES | percent response (growth)
1 | CC(C)C[C@@H](C=O)NC(=O)[C@H](CC(C)C)NC(=O)[C@H](CC(C)C)NC(=O)OCc1ccccc1 (Cbz-Leu-Leu-Leu-aldehyde) | 52.8%
2 | CC(=O)N1C(=O)C(=C2C=C(C)OC(C)=C2)c2ccccc21 | 60.8%
